The whole screen tested about 7,400 compounds, of which about 4,100 (55%) were called active.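 Rule for the calls: active = inhibition of yeast growth at or above a set limit in either of two repeat tests at 20 µM; inactive = the rest.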 So high a share suggests a set chosen from earlier hits. A selection follows.

By inhibition is commonly meant the relative decrease from the control value, in per cent.

This experiment in a line: growth inhibitors of tim10-1 mutant yeast, confirmation, single concentration, luminescence, S. cerevisiae (AID 463213).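 Note: tim10-1 mutant grown at permissive 25 °C to find synthetic lethal compounds; 0% = DMSO yeast wells and 100% = medium wells without yeast.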 Particulars: S. cerevisiae tim10-1 ts strain growth, BacTiter-Glo, 24 h; at 20 µM; stronger effect = higher value.
Consider `Nc1ccccc1Sc1ccc(C(F)(F)F)cc1[N+](=O)[O-]`, for which the inhibition was 61.2% (active). For `COc1ccc(CCNCc2c(-c3ccccc3)n(C)c3ccccc23)cc1` the value was 19.6% (inactive); for `Cc1nc2sc(C(=O)c3ccccc3)c(N)c2c2c1CCCC2`, 37.9% (active); for `CSc1nnc(NC(=O)c2nc(S(=O)(=O)Cc3ccc(C)cc3)ncc2Cl)s1`, -0.5% (inactive). For `CCN1CCN(C(c2cccnc2)c2cc(Cl)c3cccnc3c2O)CC1` (centres undefined) the value was 34% (active); for `CCOC(=O)c1ccccc1N1C(=O)C2Sc3[nH]c(=O)sc3C(/C=C/c3ccccc3)C2C1=O` (centres undefined), 15.4% (inactive); for `O=C1c2cccc3c([N+](=O)[O-])ccc(c23)C(=O)N1CC1CCCO1` (centres undefined), 46.5% (active). Consider `CN(C(=O)CC(NC(=O)c1ccccc1)(c1ccccc1)c1ccccc1)c1ccccc1`, for which the inhibition is 31.1% (active). Under `Nc1cc(OC(=O)c2ccccc2Br)nn1S(=O)(=O)c1ccccc1` stands 33.8% (active); under `CN=c1scc(-c2cc(OC)ccc2OC)n1/N=C/c1c(C)[nH]c2ccccc12`, 19.1% (inactive); under `COc1ccc2nc(NC(=O)[C@@H]3CCCN3C(=O)c3cccs3)sc2c1`, 19.9% (inactive). For `Cc1cccc(CN2CCC(CNC(=O)Nc3ccc(F)c(Cl)c3)CC2)c1` the value was 14.9% (inactive).

For the compound `COc1ccc2nc(/N=C(\N)NC(=O)Nc3ccccc3)nc(C)c2c1`, the inhibition is 51% (active). For the compound `CCCCCCCCn1c2c(c(=N)c3c1CCC3)CCCC2`, the inhibition was 30.4% (active). Under `Cc1cccc(NC(=S)NCc2ccc3[nH]c4c(c3c2)CCCC4)c1` stands 35.3% (active); under `Cc1ccc(S(=O)(=O)NC(C(=O)N2CCOCCOCCOCCOCC2)c2ccccc2)cc1` (centres undefined), 0.85% (inactive); under `CCOC(=O)N1CCN(C(=O)c2cc3c(-c4ccc(Cl)cc4)nn(C)c3s2)CC1`, 22.4% (inactive). Under `Fc1cccc(Cl)c1CSc1ccc(-c2ccco2)nn1` stands 39.5% (active).

For the compound `S=c1[nH]nc(-c2cccnc2)n1/N=C/C(Cl)=C\c1ccccc1`, the inhibition was 33.9% (active). Under `COc1ccc(NC(=S)N2N=CCC2c2ccccc2)cc1` (centres undefined) stands 16.2% (inactive); under `CCOC(=O)C1Cn2c(nc3c(c2=O)C(C)(CC)Cc2ccccc2-3)S1` (centres undefined), 10% (inactive); under `COc1ccc(/C=C(\C#N)C(=O)ONC2=NCCCCC2)cc1`, 66.8% (active).

`O=C(NC(Nc1nc2ccc([N+](=O)[O-])cc2s1)(C(F)(F)F)C(F)(F)F)c1ccccc1`: the inhibition is 86.6% (active). Under `O=C(c1cccc(C(=O)N2CCN(c3ccc(F)cc3)CC2)c1)N1CCN(c2ccc(F)cc2)CC1` stands 27% (inactive). Under `COc1ccc(C(=O)Nc2ccccc2C(=O)N/N=C/c2ccc(O)c(OC)c2)cc1` stands 91.6% (active); under `Cc1ccc(C(=O)NC(=S)Nc2ccccc2C)cc1`, 29.8% (active).

As for `C=CCCC(=O)Nc1nc(C)c(-c2csc(Nc3ccc(Cl)cc3)n2)s1`, the inhibition is 19.9% (inactive). `CCc1ccc(-c2cc(C(=O)NCc3ccco3)c3ccccc3n2)s1`: the inhibition is 32.3% (active). Regarding `CCOC(=O)C(=Cc1ccccc1OC)C(=O)OCC`, the inhibition was 30.1% (active). For `CNC(=O)c1csc(Cc2c(Cl)sc3ccc(Cl)cc23)n1` the value was 20.5% (inactive); for `COc1ccc(/C(N)=N/OC(=O)CCCc2ccccc2)cc1`, 48.1% (active); for `CC(NC(=S)Nc1ccccc1)C1COc2ccccc2O1` (centres undefined), 37.4% (active). Consider `CCn1c(/C=C/c2ccc([N+](=O)[O-])o2)nc2ccccc2c1=O`, for which the inhibition was 45.9% (active). For `COc1ccc(-c2cc(C3CCN(c4ncccc4[N+](=O)[O-])CC3)[nH]n2)cc1` the value was 30.2% (inactive); for `Cc1onc(NC(=O)c2ccc([N+](=O)[O-])o2)c1Br`, 45.9% (active). For the compound `COc1ccc(CNC(=O)/C(C#N)=C/c2cccc(OC)c2OC)cc1`, the inhibition is 78.2% (active). Under `Cc1nonc1C1CCCN1C(=O)c1cc(COc2cccc(C(F)(F)F)c2)on1` (centres undefined) stands 41.6% (active); under `c1c2c(cc3sc(N4CCCCC4)nc13)OCCO2`, 27.8% (inactive).

Take `Cc1ccc(C(C[N+](=O)[O-])c2c(C)cc3ccccn23)cc1` (centres undefined): the inhibition is 30.6% (active). As to `CCCc1nc2c(c(=O)c3ccccc3n2C)c(=O)n1C1CCCCCC1`, the inhibition is 28.5% (inactive).

Take `COc1ccc(Cn2c(-c3ccc(Cl)cc3)c[n+]3ccccc23)cc1`: the inhibition was 32.9% (active). With `Cc1[nH]c(=O)c(C(=O)/C=C/c2ccccc2)c2c1CCCC2`, the inhibition is 50.3% (active). Under `O=C(/C(=C/c1cccc(Cl)c1)c1nc2ccccc2[nH]1)c1ccccc1` stands 38.7% (active); under `CCOc1ccccc1N1CCN(C(=O)c2ccc3[nH]c(C)c(C)c3c2)CC1`, 16.4% (inactive). Under `COc1ccc(OC)c(-c2c(=O)n(OCc3ccccc3Br)c3ccccc3[n+]2[O-])c1` stands 24.3% (inactive); under `O=C(NCc1ccco1)c1cccn2c(=O)c3c4c(sc3nc12)CCCC4`, 42.4% (active). Under `COc1ccc(NC(=O)c2cc3nc(-c4ccccc4)cc(C)n3n2)cc1OC` stands 33.3% (active); under `Clc1ccc(Nc2nc(-c3cccs3)cs2)nc1`, 15% (inactive). Turning to `COc1ccc(Nc2nc(N)nc(CSC(=S)N3CCC(C)CC3)n2)cc1`, the inhibition was 29.9% (inactive). Consider `Cc1cc(C)n(-c2nc(SCC(=O)N3CCCC3)c3c4c(sc3n2)CCCC4)n1`, for which the inhibition is 40.1% (active).

Regarding `Cc1ccc2c(N)c(C(=O)c3ccccc3)sc2n1`, the inhibition is 29.6% (inactive). Under `Cc1ccc(SC(CC(=O)c2ccc(C(C)(C)C)cc2)C(=O)O)cc1` (centres undefined) stands 38.5% (active); under `COc1ccc2c(c1)c(C(=O)N/N=C/c1cccs1)c(C)n2C`, 28.8% (inactive). For `O=C(CSC(=S)N1CCOCC1)c1cc(Br)cc(Br)c1O` the value was 46% (active); for `Cc1ccc(C(=O)/C=C/c2c(C)nn(-c3ccccc3)c2Cl)cc1`, 38% (active). For `C/C(=N\NC(=O)CNc1cccc2ccccc12)c1ccc(Br)s1` the value was 26.1% (inactive); for `Cc1ccc(S/C(=N\S(=O)(=O)c2ccc(Cl)cc2)c2ccccc2)cc1`, 35.6% (active); for `O=C(Nc1nnc(-c2ccccc2)o1)c1cc(-c2cccs2)nc2ccccc12`, 13.9% (inactive).

For the compound `O=C(CN1CCN(c2ccc(F)cc2)CC1)Nc1cccc(C(F)(F)F)c1`, the inhibition was 23.8% (inactive). Under `Cc1ccc(NC(=O)CCOc2ccccc2)cc1S(=O)(=O)Nc1ccccc1Cl` stands 29.1% (inactive); under `CSc1ccc(S(=O)(=O)NC2CCCCC2)cc1`, 22.4% (inactive); under `O=C(O/N=C(/c1ccccc1)c1ccncc1)c1ccccc1[N+](=O)[O-]`, 35.3% (active). For `CCC(=O)N1CCc2cc(S(=O)(=O)NC(C(=O)N3CCc4ccccc4C3)C(C)C)ccc21` (centres undefined) the value was 22.2% (inactive); for `Cc1oc2c(c1C(=O)N1CCOCC1)C(=O)c1ccccc1C2=O`, 27.7% (active).

For the compound `Cc1ccoc1C(=O)Nc1cccc(Oc2ccccc2)c1`, the inhibition was 43.2% (active). For `CCc1cccc(CC)c1NC(=S)NCc1ccc2[nH]c(C)cc2c1` the value was 35.8% (active). For `Nc1ccc(-c2nnc(-c3ccc(-c4ccccc4)cc3)o2)cc1` the value was 25.1% (inactive); for `COc1ccc(NC(C)=O)cc1NC(=O)CN1CCN(C2c3ccccc3-c3ccccc32)CC1`, 15.5% (inactive); for `COc1cccc(Cn2cnc3c([N+](=O)[O-])c(C)c(C)cc32)c1`, 25.6% (inactive).

Turning to `COc1ccc(C(=O)Nc2ccc(-n3nncc3C(C)(C)C)cc2)cc1`, the inhibition was 38.6% (active).

Regarding `N/C(=N\OC(=O)Nc1ccc(Cl)c(Cl)c1)c1ncc(C(F)(F)F)cc1Cl`, the inhibition is 67.4% (active). Under `N#C/C(=C\c1cccnc1)C(=O)Nc1ccc(SC(F)F)cc1` stands 17.2% (inactive).

Take `Cc1ccc(C(=O)COc2cccc(NC(=O)c3ccco3)c2)cc1`: the inhibition is 5.8% (inactive). Turning to `N#Cc1ccc(CSc2nnc(-c3ccccn3)n2-c2ccc(Cl)cc2)cc1`, the inhibition was 30.9% (inactive). `CCOC(=O)CSc1nc2c(c(=O)n(Cc3ccccc3Cl)c(=O)n2C)n1C`: the inhibition is 31.1% (inactive). For `COc1ccccc1NC(=O)C1=C(C)Nc2nnnn2C1c1cccc(Br)c1` (centres undefined), the inhibition was 28.7% (inactive).

As for `N/C(Cc1ccc([N+](=O)[O-])cc1)=N\OC(=O)C1CCCCC1`, the inhibition was 79.8% (active).

`CCOC(=O)c1ccccc1CN1C(=O)c2ccccc2S1(=O)=O`: the inhibition is 17.6% (inactive).

`c1ccc(-c2cn3c(n2)CCc2ccc4cccnc4c2-3)cc1`: the inhibition is 30.3% (active). Under `COc1ccc(OC)c2sc(NC(=O)C3COc4ccccc4O3)nc12` (centres undefined) stands 23.6% (inactive).

Turning to `Cc1nc2ccccc2cc1OCc1ccc(F)cc1`, the inhibition was 9.05% (inactive).

Regarding `CN(C)CCCN(C(=O)c1ccc(S(=O)(=O)N2CCCc3ccccc32)cc1)c1nc2ccc(F)cc2s1`, the inhibition was 44.5% (active).

On to `S=C(NCCCc1ccccc1)Nc1ccc(Br)cc1`, for which the inhibition was 36.3% (active). `CCOC(=O)C1(S(=O)(=O)c2ccccc2)CCN(Cc2ccccc2)CC1`: the inhibition is 14.3% (inactive). For `COc1ccc(N2CCN(C(=O)CCSCc3ccccc3F)CC2)cc1` the value was 16.8% (inactive); for `O=C(Nc1ccccc1)c1nnsc1S(=O)(=O)c1ccc(Cl)cc1`, 85.3% (active); for `CC(=NCc1ccc2c(c1)OCO2)C1=C(O)c2ccccc2C1=O`, 40.3% (active). Under `N/C(=N\OC(=O)CC1CCCCC1)c1ccccc1` stands 47.9% (active); under `CN(C)CCN(C(=O)C1=COCCO1)c1nc2ccc(Cl)cc2s1`, 69% (active); under `CN(C(=O)COc1nnc(-c2cccs2)c(-c2cccs2)n1)c1ccccc1`, 17% (inactive). For the compound `CCCCC(=O)Nc1nc(C)c(-c2csc(Nc3ccc(Cl)cc3)n2)s1`, the inhibition was 31% (active). For `CCOC(=O)/C=C/c1ccc(C(F)(F)F)cc1S(=O)(=O)NC(C)(C)C` the value was 29.9% (inactive); for `CN(c1ccccc1)S(=O)(=O)c1ccc(NC(=O)COc2ccccc2)cc1`, 34.2% (active); for `c1ccc(-c2nc(NCc3ccco3)c3ccccc3n2)cc1`, 42% (active).

For the origin of these results see PubChem BioAssay AID463213 (Sanford-Burnham Center for Chemical Genomics, 2010).
